Laboratory results published in PubChem BioAssay AID1159580 (chemical genetic matrix, 2015).
Among all 5,500 compounds or so, about 2,000 (36%) were called active. Another 18% or so got no clear call; they are omitted. Rule as the data show it: active = normalized growth mostly below about 0.91 (no sharp cut-off); inconclusive = no clear call, values can overlap the other calls; inactive = mostly above about 0.92. This is one part of the list.

Experiment: chemical genetic growth profiling, strain panel (AID 1159580);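 also: tested at 20 µM; growth read once vehicle control cultures reached saturation at 30 °C; 1 = growth at the plate median or of vehicle wells; lower values mean less growth of the strain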
Details: growth OD
[1] = S. cerevisiae deletion strains, locus YBR021W, strain FUR4, active compounds read low
[2] = S. cerevisiae deletion strains, locus YBR229C, strain ROT2, active compounds read low
[3] = S. cerevisiae deletion strains, locus YCL029C, strain bik1, active compounds read low
[4] = S. cerevisiae deletion strains, locus YDL035C, strain GPR1, active compounds read low
[5] = S. cerevisiae deletion strains, locus YDL074C, strain BRE1, active compounds read low
[6] = S. cerevisiae deletion strains, locus YDL101C, strain DUN1, active compounds read low
[7] = S. cerevisiae deletion strains, locus YDL185W, strain tfp1, active compounds read low
[8] = S. cerevisiae deletion strains, locus YDL192W, strain arf1, active compounds read low
[9] = S. cerevisiae deletion strains, locus YDR101C, strain arx1, active compounds read low
[10] = S. cerevisiae deletion strains, locus YDR150W, strain NUM1, active compounds read low
[11] = S. cerevisiae deletion strains, locus YDR162C, strain NBP2, active compounds read low
[12] = S. cerevisiae deletion strains, locus YDR318W, strain mcm21, active compounds read low
[13] = S. cerevisiae deletion strains, locus YDR388W, active compounds read low
[14] = S. cerevisiae deletion strains, locus YDR502C, strain sam2, active compounds read low
[15] = S. cerevisiae deletion strains, locus YEL061C, strain CIN8, active compounds read low
[16] = S. cerevisiae deletion strains, locus YER110C, active compounds read low
[17] = S. cerevisiae deletion strains, locus YER155C, strain BEM2, active compounds read low
[18] = S. cerevisiae deletion strains, locus YER167W, strain BCK2, active compounds read low
[19] = S. cerevisiae deletion strains, locus YGL078C, strain dbp3, active compounds read low
[20] = S. cerevisiae deletion strains, locus YGL086W, strain mad1, active compounds read low
[21] = S. cerevisiae deletion strains, locus YGL248W, strain PDE1, active compounds read low
[22] = S. cerevisiae deletion strains, locus YGR135W, strain pre9, active compounds read low
[23] = S. cerevisiae deletion strains, locus YGR229C, strain SMI1, active compounds read low
[24] = S. cerevisiae deletion strains, locus YGR252W, strain gcn5, active compounds read low
[25] = S. cerevisiae deletion strains, locus YHR030C, strain SLT2, active compounds read low
[26] = S. cerevisiae deletion strains, locus YHR079C, strain IRE1 (second series), active compounds read low
[27] = S. cerevisiae deletion strains, locus YHR094C, strain hxt1, active compounds read low
[28] = S. cerevisiae deletion strains, locus YHR129C, strain ARP1, active compounds read low
[29] = S. cerevisiae deletion strains, locus YHR200W, strain rpn10, active compounds read low
[30] = S. cerevisiae deletion strains, locus YIL066C, strain RNR3, active compounds read low
[31] = S. cerevisiae deletion strains, locus YIL073C, strain SPO22, active compounds read low
[32] = S. cerevisiae deletion strains, locus YIL125W, strain kgd1, active compounds read low
[33] = S. cerevisiae deletion strains, locus YIR030C, strain dcg1, active compounds read low
[34] = S. cerevisiae deletion strains, locus YJL095W, strain BCK1, active compounds read low
[35] = S. cerevisiae deletion strains, locus YJL134W, strain LCB3, active compounds read low
[36] = S. cerevisiae deletion strains, locus YJL168C, strain set2, active compounds read low
[37] = S. cerevisiae deletion strains, locus YJL187C, strain SWE1 (second series), active compounds read low
[38] = S. cerevisiae deletion strains, locus YJR043C, strain POL32, active compounds read low
[39] = S. cerevisiae deletion strains, locus YKL009W, strain mrt4, active compounds read low
[40] = S. cerevisiae deletion strains, locus YKL068W, active compounds read low
[41] = S. cerevisiae deletion strains, locus YKL085W, strain MDH1 (second series), active compounds read low
[42] = S. cerevisiae deletion strains, locus YKL085W, strain MDH1, active compounds read low
[43] = S. cerevisiae deletion strains, locus YKL190W, strain CNB1, active compounds read low
[44] = S. cerevisiae deletion strains, locus YKR001C, strain vps1, active compounds read low
[45] = S. cerevisiae deletion strains, locus YLR039C, strain RIC1, active compounds read low
[46] = S. cerevisiae deletion strains, locus YLR058C, strain SHM2, active compounds read low
[47] = S. cerevisiae deletion strains, locus YLR102C, strain apc9, active compounds read low
[48] = S. cerevisiae deletion strains, locus YLR268W, strain sec22, active compounds read low
[49] = S. cerevisiae deletion strains, locus YLR330W, strain CHS5, active compounds read low
[50] = S. cerevisiae deletion strains, locus YLR371W, strain rom2, active compounds read low
[51] = S. cerevisiae deletion strains, locus YLR418C, strain cdc73, active compounds read low
[52] = S. cerevisiae deletion strains, locus YML016C, strain PPZ1, active compounds read low
[53] = S. cerevisiae deletion strains, locus YML032C, strain rad52, active compounds read low
[54] = S. cerevisiae deletion strains, locus YML124C, strain tub3, active compounds read low
[55] = S. cerevisiae deletion strains, locus YMR078C, strain ctf18, active compounds read low
[56] = S. cerevisiae deletion strains, locus YMR223W, strain ubp8, active compounds read low
[57] = S. cerevisiae deletion strains, locus YMR307W, strain GAS1, active compounds read low
[58] = S. cerevisiae deletion strains, locus YNL067W, strain RPL9B, active compounds read low
[59] = S. cerevisiae deletion strains, locus YNL153C, strain GIM3, active compounds read low
[60] = S. cerevisiae deletion strains, locus YNL233W, strain BNI4, active compounds read low
[61] = S. cerevisiae deletion strains, locus YNL250W, strain rad50, active compounds read low
[62] = S. cerevisiae deletion strains, locus YNL271C, strain bni1, active compounds read low
[63] = S. cerevisiae deletion strains, locus YNL298W, strain CLA4, active compounds read low
[64] = S. cerevisiae deletion strains, locus YNL307C, strain MCK1, active compounds read low
[65] = S. cerevisiae deletion strains, locus YNR052C, strain pop2, active compounds read low
[66] = S. cerevisiae deletion strains, locus YOL006C, strain TOP1, active compounds read low
[67] = S. cerevisiae deletion strains, locus YOL012C, strain htz1
[68] = S. cerevisiae deletion strains, locus YOL147C, strain pex11, active compounds read low
[69] = S. cerevisiae deletion strains, locus YOR061W, strain CKA2, active compounds read low
[70] = S. cerevisiae deletion strains, locus YOR069W, strain VPS5, active compounds read low
[71] = S. cerevisiae deletion strains, locus YOR136W, strain idh2, active compounds read low
[72] = S. cerevisiae deletion strains, locus YOR144C, strain elg1, active compounds read low
[73] = S. cerevisiae deletion strains, locus YOR184W, strain ser1, active compounds read low
[74] = S. cerevisiae deletion strains, locus YOR316C, strain cot1, active compounds read low
[75] = S. cerevisiae deletion strains, locus YPR119W, strain clb2, active compounds read low
[76] = S. cerevisiae deletion strains, locus YPR141C, strain kar3, active compounds read low
[77] = S. cerevisiae deletion strains, locus YPR163C, strain tif3, active compounds read low
[78] = S. cerevisiae deletion strains, locus YPR167C, strain met16, active compounds read low
[79] = S. cerevisiae deletion strains, strain wtn01, active compounds read low

Measured: normalized growth

COc1ccc(-c2c(O)c3cc4c(c(CC=C(C)C)c3oc2=O)OC(C)(C)CC4)cc1
inactive: [1] 1.01 | [2] 0.996 | [3] 1.02 | [4] 1.01 | [5] 1.03 | [6] 1.01 | [7] 1.03 | [8] 1.03 | [9] 1.01 | [10] 1.01 | [11] 0.993 | [12] 1.01 | [13] 1.02 | [14] 1.02 | [15] 1.01 | [16] 1.03 | [17] 1.01 | [18] 1.01 | [19] 1.01 | [20] 1.03 | [21] 1 | S. cerevisiae deletion strains, locus YGR078C, strain PAC10, active compounds read low 1.01 | [22] 1.03 | [23] 1.02 | [24] 1.02 | [25] 1.01 | [26] 1.01 | [27] 1.02 | [28] 1.01 | [29] 1 | [30] 1.01 | [31] 1.06 | [32] 1.02 | [33] 1.01 | [34] 1.01 | [35] 1.01 | [36] 1.02 | [37] 1.01 | [38] 1.01 | [39] 1.11 | [40] 1.01 | [41] 1.01 | [42] 1.01 | [43] 1 | [44] 1.02 | [45] 1.02 | [46] 1.01 | [47] 1.01 | S. cerevisiae deletion strains, locus YLR262C, strain YPT6, active compounds read low 1.07 | [48] 1.02 | [49] 1.02 | S. cerevisiae deletion strains, locus YLR342W, strain FKS1 (second series), active compounds read low 1.02 | [50] 1.02 | [51] 1.01 | [52] 1.01 | [53] 1.02 | [54] 1.01 | [55] 1.02 | [56] 1.01 | S. cerevisiae deletion strains, locus YMR263W, strain SAP30, active compounds read low 1.01 | [57] 1.08 | [58] 1.01 | S. cerevisiae deletion strains, locus YNL128W, strain TEP1, active compounds read low 1 | [59] 1 | [60] 1 | [61] 1.02 | [62] 1.01 | [63] 1.01 | [64] 1.02 | [65] 1.02 | [66] 1.17 | [67] 1.44 | [68] 1 | [69] 1 | [70] 1.01 | [71] 1.02 | [72] 0.999 | [73] 0.993 | [74] 1.02 | S. cerevisiae deletion strains, locus YPL241C, strain CIN2, active compounds read low 1.01 | [75] 1.02 | [76] 1.02 | [77] 1.01 | [78] 1.01 | [79] 1.01

COc1c(CC=C(C)C)c2c(c3oc(=O)c(-c4ccc(OC(C)=O)cc4)c(OC(C)=O)c13)C=CC(C)(C)O2
inactive: S. cerevisiae deletion strains, locus YAL013W, strain DEP1, active compounds read low 0.996 | [1] 0.986 | [2] 1.03 | [3] 1.02 | [4] 1.04 | [5] 1.08 | [6] 1.03 | [7] 1.02 | [8] 1.05 | [9] 1.01 | [11] 1.04 | [12] 1.02 | [13] 1.02 | [14] 1.03 | [16] 1.01 | [17] 1.01 | [18] 1.02 | [19] 1 | [20] 1.03 | [21] 1.08 | [22] 1.02 | [24] 1.1 | [26] 1.02 | [27] 1 | [28] 1 | [29] 1.03 | [30] 1.02 | [31] 1.06 | [32] 1.02 | [33] 0.996 | [34] 1.12 | [35] 1.01 | [36] 0.997 | [37] 1.03 | [38] 1.07 | S. cerevisiae deletion strains, locus YJR075W, strain HOC1, active compounds read low 1.03 | [40] 0.995 | [41] 1.01 | [42] 1.01 | [43] 0.997 | [44] 1.05 | [45] 1.12 | [46] 1.04 | [47] 1 | [48] 1.04 | [49] 1.02 | [50] 1.05 | [51] 1.08 | [52] 1.03 | [53] 1.01 | [54] 0.994 | [55] 1 | [56] 1.03 | [57] 1.15 | [58] 1 | [59] 1.03 | [60] 1.06 | [61] 0.989 | [62] 1.01 | [63] 1.01 | [64] 1 | [65] 1.01 | [66] 1.17 | [67] 1.04 | [68] 1.02 | [69] 1.02 | [70] 1.02 | [71] 1 | [72] 1.01 | [73] 1.04 | [74] 1.01 | [75] 1 | [76] 1 | [77] 1.02 | [78] 1 | [79] 1.04 | S. cerevisiae strains, strain wild type, active compounds read low 1.02

COc1c(CC=C(C)C)c2c(c3oc(=O)c(-c4ccc(O)cc4)c(O)c13)C=CC(C)(C)O2
inactive: [1] 0.918 | [2] 1.01 | [4] 0.918 | [6] 0.964 | [7] 1.03 | [9] 0.92 | [10] 1.03 | [11] 0.875 | [13] 0.975 | [14] 0.94 | [15] 0.968 | [16] 0.986 | [18] 0.951 | [19] 1 | [20] 0.937 | [21] 0.921 | [22] 0.989 | [24] 1.02 | [25] 0.974 | [26] 0.979 | [27] 0.976 | [30] 0.903 | [31] 0.952 | [32] 0.957 | [33] 0.953 | [35] 1.01 | [36] 0.961 | [37] 0.945 | [38] 0.947 | [39] 0.985 | [40] 1.01 | [41] 0.958 | [42] 0.958 | [45] 0.889 | [46] 0.912 | [47] 0.978 | [52] 0.992 | [54] 0.983 | [55] 0.98 | [56] 0.925 | [57] 0.773 | [58] 0.97 | [59] 0.922 | [60] 0.881 | [61] 1.04 | [62] 0.998 | [63] 0.989 | S. cerevisiae deletion strains, locus YNL322C, strain KRE1, active compounds read low 0.972 | [65] 0.917 | [66] 0.779 | [67] 0.812 | [69] 0.982 | [70] 0.997 | [71] 0.934 | [72] 0.968 | [74] 0.976 | [75] 0.977 | [76] 1 | [78] 0.938 | [79] 0.905
active: [3] 0.841 | [5] 0.687 | [8] 0.875 | [12] 0.896 | [17] 0.752 | [23] 0.722 | [28] 0.899 | [29] 0.908 | [34] 0.74 | [44] 0.869 | [48] 0.853 | [50] 0.769 | [51] 0.649 | [53] 0.896 | [64] 0.677 | [68] 0.902 | [73] 0.476 | [77] 0.84
